The list is not random: actives were taken first. Their share in the collection is about 10%.
LMNA splice mod = LMNA splicing modulation; HeLa LMNA splicing GFP/RFP minigene ratio, 48 h; Potency, µM (series often up to 46.1 µM), without a hit: at the top dose ratio change, negative = inhibition, most hits filed as inhibitors; 0.01% of 200,000 active; AID 1487; active means well fitted inhibition curve with a large enough effect in the signal ratio, with a control signal flat, not every such curve was filed as active; inconclusive means small, poorly fitted or top-dose-only effect, or effect the other way, or a change in a side signal; the % refers to the signal ratio; further: potency means the concentration at half of the fitted maximal effect
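Read-out is the ratio of GFP to DsRed2 object intensity, acquired by 488 nm laser-scanning cytometry on HeLa lamin A-EGFP minigene reporter cells. Compound incubation 48 hrs at 37 °C in Opti-MEM with 2% FBS; DMSO 0.5% final.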
ALDH1A1 block = inhibitors of human aldehyde dehydrogenase 1A1 | Purified ALDH1A1, NADH fluorescence, propionaldehyde substrate | Potency, µM (series often up to 75.3 µM), inactives show at the highest dose activity, negative = inhibition, usual class: inhibitors | 7.3% of 220,000 active | AID 1030;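 further: potency means the concentration at half of the fitted maximal effect; plate controls were no enzyme wells and a reference inhibitor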
PNC inhibitor = inhibitors of perinucleolar compartment assembly; PC3M PTB-GFP, PNC prevalence imaging, 16 h; hits give low values; activity change (PNC), negative = inhibition, % at 10 µM; 3.1% of 140,000 active;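 active means readout at or below -70, meaning at least 70% loss of cells showing the perinucleolar compartment, a nuclear body marking cancer cells; inconclusive means readout between -30 and a set limit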;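 further: plate controls were DMSO wells for no effect and camptothecin positive control wells for full effect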
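PC3M cells stably expressing PTB-GFP, 750–1000 cells/well, treated 16 h at 37 °C with compound (23 nl of library stock), in duplicate. After paraformaldehyde fixation and Hoechst stain, imaged at 20x; PNC prevalence scored by image analysis.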
HPGD inh = blocks human HPGD enzyme activity; P15428; purified HPGD, NADH fluorescence kinetic, PGE2 substrate; Potency, µM, for inactives: top-dose activity change, negative = inhibition, most hits filed as inhibitors; 4.3% of 150,000 active; AID 894; further: potency means the concentration at half of the fitted maximal effect
Target sequence (P15428 whole entry, looked up): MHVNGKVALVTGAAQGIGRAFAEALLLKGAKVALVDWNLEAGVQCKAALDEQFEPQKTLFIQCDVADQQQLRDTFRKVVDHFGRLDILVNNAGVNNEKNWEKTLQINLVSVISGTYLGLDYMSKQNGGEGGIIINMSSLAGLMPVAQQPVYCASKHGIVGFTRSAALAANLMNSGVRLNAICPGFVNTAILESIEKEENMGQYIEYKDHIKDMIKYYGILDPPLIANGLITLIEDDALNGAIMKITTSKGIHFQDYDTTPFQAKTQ
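20 nM HPGD preincubated 15 min at room temperature with compound in 50 mM Tris-HCl pH 8, 0.01% Tween 20. Started with 1 mM NAD+ and 30 uM prostaglandin E2; NADH fluorescence (360/450 nm) read 5 times over 30-s intervals, last minus first.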
ALOX12 inhib = inhibitors of human 12-lipoxygenase (ALOX12) | purified 12-hLO, xylenol orange hydroperoxide absorbance | Potency, µM (top dose mostly 57.1 µM), for inactives: at the highest dose activity change, negative = inhibition, most hits filed as inhibitors | 0.12% of 150,000 active | AID 1452; active means well fitted inhibition curve with a large enough effect; inconclusive means small, poorly fitted or top-dose-only effect; further: potency means the concentration at half of the fitted maximal effect; nearly all actives have a fitted effect of over 55% in size
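Purified human 12hLO (150 nM final) was preincubated with compounds for 15 min at room temperature in 25 mM Hepes pH 7.0, 0.01% Triton X-100, then reacted with 40 uM arachidonic acid for 30 min. Hydroperoxide was detected with ferrous iron/xylenol orange.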
The depositor's hits bear a star; [ ] = dose if it differs, or a comment. Unless noted, the call rests on the fitted dose curve; in most records, active means well fitted inhibition curve with a large enough effect (not every such curve was filed as active); inconclusive means small, poorly fitted or top-dose-only effect, or another doubt; inactive means no such curve, though single readings can be large or run the other way. Unless noted, on the % scale 0 is the no-effect control and ±100 the full control effect.

What do the screens show for `CCC(C)c1ccccc1NC(=O)COC(=O)CCc1cc(OC)c(OC)c(OC)c1` (configuration not stated)?
LMNA splice mod: -10%; ALDH1A1 block: 8%; PNC inhibitor: 33; HPGD inh: -3%; ALOX12 inhib: -3%

Results for O=C(O)Cc1ccc(C(=O)c2cccs2)s1 ?
LMNA splice mod: 1%; ALDH1A1 block: 10µM*; PNC inhibitor: 6; HPGD inh: 13µM*; ALOX12 inhib: -10%

What do the screens show for `CCOc1ccc(Cn2c(CNS(=O)(=O)c3ccc(C(C)(C)C)cc3)nc3cccnc32)cc1`?
LMNA splice mod: -21%[46 µM]

Results for Cn1c(SCC(=O)c2cc3ccccc3o2)nnc1-c1ccccc1 ?
LMNA splice mod: -8%; ALDH1A1 block: 28µM*; PNC inhibitor: -11; HPGD inh: inconclusive; ALOX12 inhib: -15%

What do the screens show for `O=C(Nc1ccc2c(c1)OCCO2)c1cncc(Br)c1`?
LMNA splice mod: 8%; ALDH1A1 block: -5%; PNC inhibitor: 16; HPGD inh: -7%; ALOX12 inhib: -1%

What do the screens show for `Clc1cccc(/C(Cc2nc3ccccc3[nH]2)=N\Nc2ccccc2)c1`?
LMNA splice mod: -4%; ALDH1A1 block: inconclusive; PNC inhibitor: inconclusive; HPGD inh: -15%; ALOX12 inhib: -15%

What do the screens show for `O=C1C=CC(=O)N1N(c1ccccc1)c1ccccc1`?
LMNA splice mod: -18%; ALDH1A1 block: 3.5µM*; PNC inhibitor: 7; HPGD inh: 1.4µM*; ALOX12 inhib: inconclusive

How did O=C(N/N=C(\CC(=O)c1cccs1)C(F)(F)F)c1cccnc1 do in these assays?
ALDH1A1 block: 20µM*

How did c1ccc(CNc2cc(-c3ccoc3)ncn2)cc1 do in these assays?
LMNA splice mod: inconclusive; ALDH1A1 block: 22µM*

What do the screens show for `CC(=O)Nc1ccc(Nc2c([N+](=O)[O-])c(=O)n(-c3ccccc3)c3ccccc23)cc1`?
LMNA splice mod: 7%[46 µM]; ALDH1A1 block: 10µM*

How did CCC1OCCC=CC1C (configuration not stated) do in these assays?
ALDH1A1 block: 5%[13.5 µM]

How did O=C(CCCC(=O)N1CCCc2ccccc21)N1CCCc2ccccc21 do in these assays?
LMNA splice mod: -10%; ALDH1A1 block: -15%; PNC inhibitor: 34; HPGD inh: -4%; ALOX12 inhib: -1%

How did COc1cc2c(cc1NC(=O)CSc1nc3cc(Cl)ccc3s1)oc1ccccc12 do in these assays?
LMNA splice mod: -7%; ALDH1A1 block: -6%; PNC inhibitor: inconclusive; HPGD inh: -10%; ALOX12 inhib: 4%

Results for CNc1ncnc2c1ncn2[C@H]1C[C@H](OP(=O)(O)O)[C@@H](COP(=O)(O)O)O1 ?
LMNA splice mod: -19%; ALDH1A1 block: 7%; HPGD inh: -11%

What do the screens show for `CCOC(=O)c1ccc(NC(=O)CSc2nc3sc(C(=O)O)c(C)c3c(=O)[nH]2)cc1`?
LMNA splice mod: inconclusive; ALDH1A1 block: 14µM*

What do the screens show for `CCNc1ncc2nc(-c3ccccc3)c(=O)n(C3CC3)c2n1`?
ALDH1A1 block: inconclusive; HPGD inh: inconclusive; ALOX12 inhib: -1%

Results for Cc1cc(=O)[nH]c(SCC(=O)O)c1C#N ?
LMNA splice mod: 9%; ALDH1A1 block: -7%; PNC inhibitor: -23; ALOX12 inhib: -7%

How did CNc1ncnc2c1ncn2[C@@H]1O[C@H](CO)[C@H](O)[C@H]1O do in these assays?
LMNA splice mod: inconclusive; ALDH1A1 block: -2%; HPGD inh: 3%

Results for Cc1cccc(CC(=O)NCCc2csc(-c3ccc(C(F)(F)F)cc3)n2)c1 ?
LMNA splice mod: 13%[46 µM]

Results for CCOc1ccccc1NC(=O)c1nn(-c2ccc(C)cc2)c(=O)n(C)c1=O ?
LMNA splice mod: 4%[46 µM]

Results for COC(=O)c1[nH]c2c(c1C)C(=O)CC(c1ccccc1)C2 (configuration not stated) ?
LMNA splice mod: inconclusive; ALDH1A1 block: 5%; PNC inhibitor: -111*; HPGD inh: -6%; ALOX12 inhib: 3%

What do the screens show for `CCCC(=O)Nc1ccc(NC(=O)Cc2ccccc2)cn1`?
LMNA splice mod: 3%; ALDH1A1 block: 3%; PNC inhibitor: -12; HPGD inh: -10%; ALOX12 inhib: -3%

Results for O=C(O)c1n[nH]c2ccccc12 ?
LMNA splice mod: -14%; ALDH1A1 block: 4%; PNC inhibitor: -27; HPGD inh: -6%; ALOX12 inhib: 5%

Results for CCN(CC)CCNC(=O)c1ccc(Cn2c(SCc3ccccc3)nc3cccnc32)cc1 ?
LMNA splice mod: -4%[46 µM]

How did O=C(COc1cccnc1[N+](=O)[O-])N1N=C(c2ccc(Cl)cc2)CC1c1ccco1 (configuration not stated) do in these assays?
ALDH1A1 block: 13µM*

What do the screens show for `O=C(CSc1nnc(-c2ccccc2)c(-c2ccccc2)n1)NCCc1ccccc1`?
LMNA splice mod: 11%[46 µM]

Results for O=C(Nc1ccc(Cl)cn1)c1cc(S(=O)(=O)N2CCCCC2)ccc1Cl ?
LMNA splice mod: 7%; ALDH1A1 block: 28µM*; PNC inhibitor: -16; HPGD inh: -13%; ALOX12 inhib: 0%

What do the screens show for `Cc1cccc2nc(-c3cccc(NC(=O)c4ccc(Cl)cc4)c3)cn12`?
LMNA splice mod: inconclusive; ALDH1A1 block: -126%; PNC inhibitor: 37; HPGD inh: 23%; ALOX12 inhib: -1%

How did O=C(/C=C/c1cccc([N+](=O)[O-])c1)NCCSCc1ccc(Cl)cc1 do in these assays?
LMNA splice mod: inconclusive; ALDH1A1 block: 22µM*; PNC inhibitor: -16; HPGD inh: -26%; ALOX12 inhib: -17%

What do the screens show for `O=C1S/C(=C\c2ccc(O)c([N+](=O)[O-])c2)C(=O)N1c1ccccc1Cl`?
ALDH1A1 block: 0.45µM*

Results for CCN1CCN(c2cc(C)c3cc(NC(=S)N4CCN(c5ccccc5F)CC4)ccc3n2)CC1 ?
ALDH1A1 block: 13µM*

How did O=C(NCCCN1CCCC1=O)C1CCN(S(=O)(=O)N2CCOCC2)CC1 do in these assays?
LMNA splice mod: -7%; ALDH1A1 block: inconclusive; PNC inhibitor: -84*; HPGD inh: -10%; ALOX12 inhib: 2%

What do the screens show for `Oc1ccc(/C=N/Nc2ncnc3c2ncn3Cc2ccccc2)cc1O`?
LMNA splice mod: inconclusive; ALDH1A1 block: inconclusive; PNC inhibitor: -29; HPGD inh: 25µM*; ALOX12 inhib: -14%

Results for Cc1nc2cnc(Oc3cccc(Cl)c3)nc2n(Cc2ccc(F)cc2)c1=O ?
LMNA splice mod: 21%; ALDH1A1 block: inconclusive

How did CCn1cc(Br)c(C(=O)Nc2ccc(F)c(Cl)c2)n1 do in these assays?
LMNA splice mod: inconclusive; ALDH1A1 block: -11%; PNC inhibitor: inconclusive; HPGD inh: -16%; ALOX12 inhib: -7%

How did CC(C)(C)c1ccc(-c2nnc3sc(-c4ccccn4)nn23)cc1 do in these assays?
LMNA splice mod: -1%; ALDH1A1 block: inconclusive; PNC inhibitor: 28; HPGD inh: 28µM*; ALOX12 inhib: 7%
